Screening data deposited in PubChem BioAssay by National Center for Advancing Translational Sciences (NCATS).
RXFP1 ag: activates the human relaxin receptor RXFP1; Q9HBX9; HEK293T-RXFP1 cAMP TR-FRET, 30 min; response scale: percent of porcine relaxin response, buffer zero; Potency, µM (doses to about 57.5 µM), for inactives: top-dose activation, actives largely listed as activators; actives 0.3% (n = 370,000); active = well fitted activation curve with a large enough effect; inconclusive = small, poorly fitted or top-dose-only effect; note: potency is the fitted concentration of half-maximal effect; % is set by controls: 0 for no effect and ±100 for the full control effect; nearly all actives have a fitted effect of over 60% in size
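HEK293 cells stably expressing RXFP1, treated 30 min at 37C with compounds plus PDE4 inhibitor Ro 20174; cAMP measured by HTRF TR-FRET. Normalized to buffer and 29 nM porcine relaxin; EC50 by Hill fit.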
TRPV1 ag: human TRPV1 agonism; Q8NER1; TRPV1-expressing cells, Fluo-8 calcium influx, agonist mode; activation, % at 8.33 µM; actives 0.19% (n = 320,000); AID 540275; in the data active = activation above about 80%; inconclusive = between about 30% and that limit; note: 0% is about no effect
Target sequence (Q8NER1 whole entry, looked up): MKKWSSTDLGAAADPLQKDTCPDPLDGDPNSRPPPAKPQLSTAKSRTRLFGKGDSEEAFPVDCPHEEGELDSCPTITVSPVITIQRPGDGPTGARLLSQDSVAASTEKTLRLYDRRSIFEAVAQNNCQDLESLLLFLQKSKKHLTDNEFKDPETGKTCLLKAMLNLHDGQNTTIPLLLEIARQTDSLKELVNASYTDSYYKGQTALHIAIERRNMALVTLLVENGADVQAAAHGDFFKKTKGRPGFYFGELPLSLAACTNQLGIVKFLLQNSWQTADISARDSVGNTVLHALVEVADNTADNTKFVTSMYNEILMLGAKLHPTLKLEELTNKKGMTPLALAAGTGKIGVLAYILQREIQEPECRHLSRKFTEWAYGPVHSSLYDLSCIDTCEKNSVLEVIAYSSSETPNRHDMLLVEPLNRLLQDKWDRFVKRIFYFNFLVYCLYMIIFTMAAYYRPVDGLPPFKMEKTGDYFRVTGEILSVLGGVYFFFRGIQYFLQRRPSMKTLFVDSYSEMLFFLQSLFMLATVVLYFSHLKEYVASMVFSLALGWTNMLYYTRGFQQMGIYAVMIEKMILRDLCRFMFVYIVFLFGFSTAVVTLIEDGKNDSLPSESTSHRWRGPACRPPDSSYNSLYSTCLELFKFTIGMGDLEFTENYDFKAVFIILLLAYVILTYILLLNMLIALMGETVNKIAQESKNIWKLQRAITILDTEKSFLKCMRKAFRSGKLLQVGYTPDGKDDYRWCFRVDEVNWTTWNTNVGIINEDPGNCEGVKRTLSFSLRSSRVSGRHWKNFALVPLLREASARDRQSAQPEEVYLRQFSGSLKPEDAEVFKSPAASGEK
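TRPV1-expressing cells were cultured overnight at 35.5C and loaded with Fluo-8 calcium dye for 40 to 90 min at room temperature. After a 10 s baseline, compound was added and calcium influx was read kinetically for 3 min (ex 480/em 520 nm).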
RXFP1 antag: antagonists of human relaxin receptor RXFP1 | Q9HBX9 | HEK293-RXFP1, relaxin-stimulated cAMP HTRF, 30 min; active compounds read low | activity change, negative = inhibition, % at 57.5 µM | actives 0.59% (n = 350,000);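 active = activity change of -60% or lower, but not beyond a set lower limit; inconclusive = change between -60% and -40%, or beyond the set limit; inactive = change above -40%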; note: % is set by controls: 0 for no effect and ±100 for the full control effect
TRPV1 PAM: enhances activation of the human vanilloid receptor TRPV1; potentiation, % at 8.33 µM; actives 0.02% (n = 320,000); AID 540277; Q8NER1; TRPV1-expressing cells, Fluo-8 calcium influx, capsaicin EC20 potentiation; in the data active = potentiation above about 80%; inconclusive = between about 30% and that limit; note: 0% is about no effect
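Cells expressing TRPV1 were dye-loaded with Fluo-8 and read kinetically: 10 s baseline, 3 min after compound (agonist portion), then 2 min after EC20 capsaicin (allosteric enhancer portion). Calcium-bound dye fluorescence at 480/520 nm.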
gsp antagonist: antagonizes gsp, the McCune-Albright syndrome mutation; gsp-mutant cells, cAMP HTRF, 30 min; Potency, µM (top dose mostly 76.9 µM), for inactives: top-dose activity change, negative = inhibition, hits mostly inhibitors; actives 0.4% (n = 340,000); AID 624288; calls by dose curve; cell line not stated here;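 note: intracellular cAMP measured with PDE inhibitor Ro 20-1724 present during compound exposure; potency is the fitted concentration of half-maximal effect; % is set by controls: 0 for no effect and ±100 for the full control effect; nearly all actives have a fitted effect of over 65% in size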
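HTRF cAMP read-out (cAMP-d2 plus anti-cAMP antibody-K in lysis buffer, 30 min RT). Before lysis, cells are exposed to compounds with […] for 30 min at 37C in DPBS containing Ca/Mg, BSA and Tween 20.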
gsp agonist: gsp mutant agonism; gsp mutant cells, cAMP HTRF, 30 min; Potency, µM (titrated, usually from 76.9 µM), for inactives: at the highest dose activation (cAMP increase), actives largely listed as activators; actives 0.13% (n = 340,000); AID 624287; active = well fitted activation curve with a large enough effect; inconclusive = small, poorly fitted or top-dose-only effect, or another doubt; inactive = no such curve, though single readings can be large or run the other way; cell line not stated here;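 note: phosphodiesterase inhibitor Ro 20-1724 added with compounds to block cAMP breakdown; potency is the fitted concentration of half-maximal effect; nearly all actives have a fitted effect of over 60% in size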
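Cells stably selected in G418 were plated at 2000/well, grown 16-24 hr, then given compounds in DMSO with the PDE inhibitor […] (300 uM solution added) for 30 min at 37C; cAMP was read by HTRF.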
Active calls of the source: *; ? = inconclusive; / = not tested or not shown; [ ] = dose if it differs, or a comment. Hits are enriched below; roughly 1.1% of the tested compounds scored in any of these assays.

SMILES | RXFP1 ag | TRPV1 ag | RXFP1 antag | TRPV1 PAM | gsp antagonist | gsp agonist
COc1cc(CNC(=O)CCC(=O)N2C[C@H]3C[C@H](C2)c2cccc(=O)n2C3)cc(OC)c1OC | 1% | -1 | / | ? | 12% | /
Cc1noc(C)c1CSCC(=O)Nc1nc(-c2ccc(F)c(F)c2)cs1 | 1% | 6 | -34 | ? | 35µM* | 14%[15.4 µM]
O=C(NCc1ccccc1)C(=O)Nc1c2c(nn1-c1ccc(F)cc1)CSC2 | 0% | / | -79* | / | / | /
CC(C)Cn1c(N)c(C(=O)COC(=O)c2cnc(Cl)c(Cl)c2)c(=O)n(C)c1=O | 0% | -1 | -36 | 6 | 35µM* | -40%
CCn1c2ccccc2c2cc(/C=N/n3cn[nH]c3=S)ccc21 | 7% | 14 | -19 | -4 | ? | 41%
S=C(Nc1ccc(Cl)c(Cl)c1)NC1CCN(Cc2ccccc2)CC1 | 0% | 7 | -61* | -6 | -3% | -22%
O=C(CS)Nc1ccc2ccccc2c1 | 2% | -4 | -102* | 11 | 5% | -9%[15.4 µM]
CCOC(=O)[C@H]1[C@H]2COc3ccccc3[C@@H]2N2C(=O)c3ccc(C)cc3NC(=O)[C@@]12C | -2% | 93* | / | -4 | ? | -2%
CC(C)OC(=O)CC1C(=O)NCCN1C(=S)NC(=O)c1ccc(F)cc1 (stereo not given) | 3% | 4 | -3 | -5 | -2% | -30%
CCOc1ccc(NC(=O)c2cc(C3CC3)nc3c2cnn3C(C)C)cc1OC | -1% | -1 | -6 | 16 | -6% | 6%
CN1c2ccccc2C(O)=C(C(=S)Nc2ccc(Cl)cc2)S1(=O)=O | -2% | 4 | -4 | 5 | 28µM* | 3%
C[C@@H]1CCCCO[C@@H](CN(C)C(=O)Nc2ccccc2)[C@@H](C)CN([C@H](C)CO)C(=O)c2cc(N(C)C)ccc2O1 | / | / | 5 | / | / | 14µM*
CN1C[C@H]2c3ccccc3Oc3ccc(Cl)cc3[C@@H]2C1 | / | / | -16 | / | / | /
CCCn1c(C(C)Nc2nc(-c3cc(Cl)c(N)c(Cl)c3)cs2)nc2cc(Cl)c(N3CCCCC3)cc21 (stereo not given) | 2% | 86* | / | 17 | 2% | /
O=C(CCNC(=O)c1ccc(Cl)cc1)Nc1ccccc1N1CCCCC1 | 1% | 22 | 0 | -10 | ? | -2%[15.4 µM]
CC(=O)Nc1ccc2c3c(cccc13)C(=O)N(c1ccccc1)C2=O | 15% | -3 | -18 | -1 | -8% | 35µM*
O=C(COC(=O)C12CC3CC(CC(Cl)(C3)C1)C2)Nc1ccc2[nH]c(=O)[nH]c2c1 | 2% | ? | -4 | -11 | 5% | -2%
Cc1c(N=c2scc(-c3ccccc3)n2C)c(=O)n(-c2ccccc2)n1C | 0% | 5 | -10 | 95* | 3% | -10%
Cc1cc(OC(=O)c2ccccc2Cl)cc(=O)n1C | 2% | 1 | -21 | -7 | 40µM* | -18%
NC(=O)c1ccccc1N/C=C1\CCCCC1=O | 0% | -1 | 2 | 16 | 50µM* | 21%
Cc1ccc(-c2c(C(=O)N/N=C/c3ccoc3)nnn2-c2nonc2N)cc1 | 2% | 88* | -19 | -10 | -1% | -18%
CCOc1ccc(/C=N/NC(=O)Cc2ccccc2)cc1CN1CC2CC(C1)c1cccc(=O)n1C2 (stereo not given) | 2% | -2 | / | -4 | 35µM* | /
O=C(O)c1ccc(-c2ccc(OS(=O)(=O)c3ccccc3F)cc2)cc1 | 4% | -2 | -10 | 4 | -10% | -3%[15.4 µM]
NC(=O)Cc1cccc(C(=O)c2ccccc2)c1N | / | / | 5 | / | / | /
O=C(Nc1ccc(C(F)(F)F)cc1)c1ccc2ncsc2c1 | 2% | 90* | -6 | 9 | 8% | ?
SMILES | RXFP1 ag | TRPV1 ag | RXFP1 antag | TRPV1 PAM | gsp antagonist | gsp agonist
CCOC(=O)CSc1nc(C(C)C)nc2sc(C)c(C)c12 | 0% | ? | -60* | -17 | -10% | 7%[15.4 µM]
COc1ccc(Cl)cc1NC(=O)CCN1C(=O)c2ccccc2Sc2ncccc21 | 3% | / | -2 | / | / | /
CN(Cc1ccccc1)C(=O)COC(=O)C1CCN(S(=O)(=O)c2ccc(Cl)c(C(F)(F)F)c2)CC1 | 0% | -6 | -96* | 4 | -4% | 5%[15.4 µM]
Cc1ccc(C2=NOC(=O)/C2=C\C=C\c2ccccc2)cc1 | -2% | 8 | -108* | -4 | -11% | 12%[15.4 µM]
Cc1ccccc1N1CCN(C(=O)NCc2cccc(Cl)c2)CC1 | -2% | ? | 3 | -17 | -13% | 7%[15.4 µM]
COc1cc(C(=O)Nc2nnc(S(=O)(=O)N(C)c3ccccc3)s2)cc(OC)c1OC | 0% | / | -64* | / | / | /
O=C(N/N=C/c1cccs1)c1c[nH]c2ccccc12 | -1% | -1 | 0 | -3 | -5% | -6%
CCc1ccc(NC2=NCC(c3ccccc3)S2)cc1 (stereo not given) | -1% | 5 | -69* | -7 | ? | -15%[15.4 µM]
COC(=O)c1ccc(-c2ccc(C(c3c(C)[nH][nH]c3=O)c3c(C)[nH][nH]c3=O)o2)cc1 | -1% | -3 | -87* | 15 | -5% | -48%
COc1ccc(CCN2CC(C(=O)NCC(c3ccccc3)N(C)C)CC2=O)cc1OC (stereo not given) | / | / | -90* | / | 5% | 5%
Cc1ccc(C(=O)Nc2scc(-c3ccccc3)c2C(=O)O)cc1 | / | / | -11 | / | -27% | -2%[15.4 µM]
CCOC(=O)c1ccccc1NC(=O)COC(=O)C1CCN(S(=O)(=O)c2ccccc2C(=O)OC)CC1 | 4% | 1 | -12 | -7 | -13% | 3%
COC(=O)Cc1c(C)c2c(O)cc(C)cc2oc1=O | 16µM* | 0 | 33 | 16 | 32% | ?
CC(=O)c1c(C)[nH]c(C(=O)Nc2ccc(Cl)c(S(=O)(=O)N(C)C)c2)c1C | ? | 11 | -10 | -4 | -21% | -84%
COC(=O)Cn1cnc2c(nnn2-c2ccc(OC)cc2)c1=O | 2% | 2 | -6 | -16 | -1% | -42%
OCCCNC(=S)Nc1ccc(Br)cc1Cl | -2% | / | -1 | / | -17% | -22%[15.4 µM]
Cc1ccc(C)c(Cn2c(=O)n(Cc3ccccc3)c(=O)c3c(C)c(C)sc32)c1 | 2% | / | -7 | / | / | /
COc1cc(OC)c(NC(=O)N2CCc3c(sc4c3CCCC4)C2c2ccccc2)cc1Cl (stereo not given) | -1% | / | 4 | / | / | /
NS(=O)(=O)c1ccc(NC(=O)C(=O)NCCC(=O)O)cc1 | -1% | -4 | 0 | -2 | 4% | -6%[15.4 µM]
Cc1nc2ccccn2c1/C(O)=C1\C(=O)C(=O)N(CCCn2ccnc2)C1c1ccncc1 (stereo not given) | 5% | 1 | 22 | 6 | 14% | 18µM*
CCN(CC)S(=O)(=O)c1ccc2c(c1)nc(SCn1nnc3ccccc3c1=O)n2CC | 27% | 4 | 5 | -13 | 6% | 35µM*
O=[N+]([O-])c1cccc(CSc2nnc3ccccn23)c1 | 25µM* | -4 | 3 | -1 | / | 26%[15.4 µM]
